Data taken from PubChem BioAssay (NCATS).
Records with an inconclusive call do not appear. Starred links: 1 amine or outer side, 2 acyl side, 3 side chain; linkers in the order of their positions; H or OH if unused. Positions of bridges follow the written chain, without caps; N, C: chain ends. Bridge positions count the residues as written; N and C are the ends. Non-standard residues stand in square brackets, D forms with d. Square brackets hold non-standard residues; d marks the D form. Residues, ends and D or L forms follow the SMILES beside them. Peptide text beside a SMILES is read from it. * marks the point of attachment. *: point of attachment. Ileψ(thiazoline)Cys = CC[C@H](C)[C@H](N)C1=N[C@H](C(=O)*)CS1; X1 = NC1=N[C@@H](O)C[C@@H]([C@@H](N[*:1])C(=O)[*:2])N1; ΔAla(Z-3-ureido) = NC(=O)N/C=C(\N)C(=O)O; d(aIle) = CC[C@H](C)[C@@H](N)C(=O)O; β3hOrn = NCCC[C@H](N)CC(=O)*; dOrn = NCCC[C@@H](N)C(=O)O; Dap = NC[C@H](N)C(=O)O

Assay: qHTS Assay for Lipid Storage Modulators (AID 1519)
Conditions: Drosophila S3 cells, BODIPY lipid droplet/cell ratio, laser cytometry; measured here: lipid channel max response; cells loaded with oleic acid
Method in brief: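 Cells seeded at 5,000 per well were treated with compounds over a concentration series and loaded with oleic acid (400 uM, as added). Lipid droplet fluorescence (488 nm excitation, 500-530 nm channel) was read by laser-scanning cytometry and normalized to 20 uM Triacsin C.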

Compound	max response [%]
C[C@@H]1C[C@H]2[C@@H]3C[C@H](F)C4=CC(=O)C=C[C@@]4(C)[C@]3(F)[C@H](O)C[C@]2(C)[C@@]1(O)C(=O)CO	-3.99
C[N+]1(C)CCC[C@H]1C(=O)[O-]	4.64
C[C@H](O)Cn1cnc2c1c(=O)n(C)c(=O)n2C	-3.77
CCCCC[C@H](O)/C=C\[C@@H]1[C@H](O)CC(=O)[C@@H]1CCCCCCC(=O)O	-11.1
CC(=C(CCOP(=O)(O)O)SC(=O)c1ccccc1)N(C=O)Cc1cnc(C)nc1N	-2.64
CC(C)(CO)[C@H](O)C(=O)NCCC(=O)O	6.98
NC[C@@H]1O[C@@H](O[C@H]2[C@H](O)[C@H](O[C@@H]3O[C@H](CO)[C@@H](O)[C@H](N)[C@@H]3O)[C@@H](N)C[C@H]2N)[C@H](N)C[C@@H]1O	-6.77
S=C(NC1CCCCC1)N1CCC([C@H]2C=NC=N2)CC1	2.69
CCc1c(C)[nH]c2c1C(=O)[C@H](CN1CCOCC1)CC2	-8.65
C=C1c2c(Cl)ccc(O)c2C(O)=C2C(=O)[C@@]3(O)C(O)=C(C(N)=O)C(=O)[C@@H](N(C)C)[C@@H]3[C@@H](O)[C@H]12	-8.74
CCC(=O)OCC(=O)[C@@]1(OC(=O)CC)[C@H](C)C[C@@H]2[C@@H]3[C@H]([C@@H](O)C[C@@]21C)[C@]1(C)C=CC(=O)C=C1C[C@@H]3Cl	-12.3
Nc1nc(=S)c2ncn([C@H]3O[C@@H](CO)[C@@H](O)[C@@H]3O)c2[nH]1	-3.95
C[C@H](CCC(=O)O)[C@H]1CC[C@@H]2[C@H]3[C@@H](CC[C@@]21C)[C@]1(C)CC[C@H](O)C[C@@H]1C[C@@H]3O	-4.97
CS(=O)(=O)c1ccc([C@H](O)[C@H](CF)NC(=O)C(Cl)Cl)cc1	2.55
CC[C@]1(c2ccccc2)NC(=O)N(C)C1=O	11.3
CC[C@H](C)[C@H](N)C1=N[C@H](C(=O)N[C@@H](CC(C)C)C(=O)N[C@@H](CCC(=O)O)C(=O)N[C@@H](C(=O)N[C@H]2CCCCNC(=O)[C@@H](CC(N)=O)NC(=O)[C@@H](CC(=O)O)NC(=O)[C@@H](Cc3cnc[nH]3)NC(=O)[C@@H](Cc3ccccc3)NC(=O)[C@@H]([C@@H](C)CC)NC(=O)[C@@H](CCCN)NC2=O)[C@@H](C)CC)CS1 ({Ileψ(thiazoline)Cys}-LE[d(aIle)]K[dOrn][d(aIle)][dF][dH][dD][dN]; lactam 4-C)	-6.65
CO[C@@H]1C=CO[C@]2(C)Oc3c(C)c(O)c4c(O)c(c(C=NN5CCN(C)CC5)c(O)c4c3C2=O)NC(=O)C(C)=CC=C[C@H](C)[C@H](O)[C@H](C)[C@H](O)[C@H](C)[C@H](OC(C)=O)[C@H]1C	-4.23
COCCOC(=O)C1=C(C)NC(C)=C(C(=O)OC(C)C)[C@H]1c1cccc([N+](=O)[O-])c1	-6.94
C=C1CC23C[C@H]4[C@@H]5[C@@]6(C)C[C@H](OC(=O)c7ccccc7)[C@@H](OC(C)=O)[C@]57[C@@H]2[C@@H](OC(C)=O)[C@H]1[C@@H](O)[C@H]3[C@H]7N4C6	-1.64
O=C(N/N=C\c1ccc([N+](=O)[O-])o1)c1ccc(O)cc1	-11.6

Compound	max response [%]
C[C@@H](CNC1CCCCC1)OC(=O)c1ccccc1	-19.5
CCOC(=O)O[C@@H](C)OC(=O)[C@@H]1N2C(=O)[C@@H](NC(=O)[C@@H](N)c3ccccc3)[C@H]2SC1(C)C	0.724
CC#C[C@@]1(O)CC[C@H]2[C@@H]3CCC4=CC(=O)CCC4=C3[C@H](c3ccc(N(C)C)cc3)C[C@]21C	-5.96
Cc1cccc(CN2CCN([C@@H](c3ccccc3)c3ccc(Cl)cc3)CC2)c1	-24.7
Cc1ccsc1/C=C\C1=NCCCN1C	-10.2
CC(=O)O[C@H]1C[C@H]2CC[C@@H]3[C@@H](CC[C@]4(C)[C@H](OC(C)=O)[C@H]([N+]5(C)CCCCC5)C[C@@H]34)[C@]2(C)C[C@H]1[N+]1(C)CCCCC1	-5.07
COc1cc(OC)c2c(c1Cl)O[C@@]1(C2=O)[C@H](C)CC(=O)C[C@@H]1OC	-15.1
O[C@H](c1cc(C(F)(F)F)nc2c(C(F)(F)F)cccc12)[C@H]1CCCCN1	-23.7
O=C(O)COCCN1CCN([C@@H](c2ccccc2)c2ccc(Cl)cc2)CC1	-7.35
C[N+]1(C)CC[C@@H](OC(=O)[C@@](O)(c2ccccc2)C2CCCC2)C1	-10.3
C[C@H](NCCC(c1ccccc1)c1ccccc1)c1ccccc1	-22.3
NCCC[C@H](N)CC(=O)N[C@H]1CNC(=O)[C@@H]([C@@H]2C[C@H](O)N=C(N)N2)NC(=O)/C(=C/NC(N)=O)NC(=O)[C@@H](CO)NC(=O)[C@@H](CO)NC1=O (β3hOrn-[Dap][dS][dS][ΔAla(Z-3-ureido)][X1]; lactam 1-C)	-7.39
C=CCO[C@@H](Cn1ccnc1)c1ccc(Cl)cc1Cl	-7.51
C#C[C@]1(O)CC[C@@H]2[C@H]3CCC4=CCCC[C@@H]4[C@@H]3CC[C@@]21C	-10.1
CC1(C)[C@@H](OC(=O)CCC(=O)O)CC[C@@]2(C)[C@H]1CC[C@@]1(C)[C@H]2C(=O)C=C2[C@H]3C[C@](C)(C(=O)O)CC[C@]3(C)CC[C@@]21C	-2.85
COc1ccc([C@@H]2CC(=O)c3c(O)cc(O)cc3O2)cc1O	-2.83
OCCOCCN1CCN([C@@H](c2ccccc2)c2ccc(Cl)cc2)CC1	6.93
C[C@H](CCC(=O)O)[C@H]1CC[C@@H]2[C@@H]3[C@@H](O)C[C@H]4C[C@@H](O)CC[C@@]4(C)[C@H]3CC[C@@]21C	-0.386
CN1CCO[C@H](c2ccccc2)c2ccccc2C1	-11.4
O=C(N[C@@H](CO)[C@@H](O)c1ccc([N+](=O)[O-])cc1)C(Cl)Cl	8.81
